Results reported in PubChem BioAssay (NCATS).
“And” between values parts separate entries of the source, which are not always exact repeats. Equal values may be shown once. Results filed as inconclusive are left out. Where a call stands in place of a potency, no number is given. The source made the active and inactive calls. Unless noted, the call rests on the fitted dose curve; in most records, active means well fitted curve in the direction sought with a large enough effect; inconclusive means small, poorly fitted or top-dose-only effect, or another doubt; inactive means no such curve, though single readings can be large; an effect the other way counts as inactive or inconclusive.

Columns and labels:
[1] = target: Thioredoxin reductase 1, cytoplasmic (Rattus norvegicus) (UniProt O89049); assay: qHTS Assay for Substrates of Mammalian Selenoprotein Thioredoxin Reductase 1 (TrxR1) (AID 488772);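 further: NADPH fluorescence in the first read after selenite addition and not the 8 min delta; series mostly up to about 57 µM; a drop in NADPH fluorescence below the no-compound background marks a TrxR1 substrate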
Summary of the method: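 Quantitative HTS in Tris-HCl buffer at pH 7.5 with EDTA and Tween-20, using rat TrxR1, 400 uM NADPH and 400 uM selenite (final). A fall in initial NADPH fluorescence relative to background marked substrate behaviour.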

[2] = target: Thioredoxin reductase 1, cytoplasmic (Rattus norvegicus) (UniProt O89049); assay: qHTS Assay for Inhibitors of Mammalian Selenoprotein Thioredoxin Reductase 1 (TrxR1) (AID 488773); details: Potency: inhibition; further: nearly all actives have a fitted effect of over 40% in size; further: potency means the concentration at half of the fitted maximal effect
Summary of the method: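 Steps: enzyme (90 nM) plus NADPH (400 uM final), 5 min at ~22 deg C; compound added, 15 min; selenite (400 uM final) added; fluorescence followed for 8 min. Concentration-response curves derived from the normalized delta values.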

[3] = target: M-phase phosphoprotein 8 (Homo sapiens) (UniProt Q99549); assay: qHTS Validation Assay for Inhibitors for MPP8 Chromodomain Interactions with Methylated Histone Tails (AID 488949); further: nearly all actives have a fitted effect of over 55% in size; further: potency means the concentration at half of the fitted maximal effect
Summary of the method: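 AlphaScreen proximity signal from streptavidin donor and Ni-chelate acceptor beads (10 ug/mL each) reported binding of MPP8 to trimethyl-K9 H3(1-18) peptide, both at 50 nM. The complex formed 30 min before a 30 min compound exposure at room temperature, in PBS pH 7.4.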

[4] = target: Chromobox protein homolog 1 (Homo sapiens) (UniProt P83916); assay: qHTS Validation Assay for Inhibitors of HP1-beta Chromodomain Interactions with Methylated Histone Tails (AID 488953); further: nearly all actives have a fitted effect of over 50% in size; further: potency means the concentration at half of the fitted maximal effect
Summary of the method: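 HP1-beta (50 nM) preformed 30 min with biotinylated H3(1-18)K9me3 peptide (50 nM) in PBS pH 7.4, 0.01% Tween-20. Compounds added for 30 min at room temperature. Complex disruption read by AlphaScreen with streptavidin donor/nickel chelate acceptor beads (10 ug/mL each).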

[5] = target: Methanococcus maripaludis chaperonin (MmCpn) (UniProt Q6LX38); assay: High-Throughput Screening for Modulators of Cytosolic Chaperonin Activity: MmCpn Primary Screen (AID 488978);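 further: 50 nM MmCpn enzyme hydrolysing 30 µM ATP at 37 °C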
Summary of the method: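 ATPase activity of 50 nM MmCpn was assayed with 30 uM ATP, 10 minutes at 37C, after a 5 min compound preincubation at room temperature. ADP production was read as HTRF emission at 590 and 665 nm.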

[6] = target: D(1A) dopamine receptor (Homo sapiens) (UniProt P21728); assay: HTS Assay for Allosteric Agonists of the Human D1 Dopamine Receptor: Primary Screen for Potentiators (AID 488982)
Summary of the method: (§1)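 Tetracycline-induced HEK293 T-REx cells force-coupled to calcium signalling were incubated overnight at 30 C and dye-loaded at room temperature. Calcium flux over 180 s after compound addition flagged agonists; a further 180 s read after EC20 dopamine flagged potentiators.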

[7] = target: D(1A) dopamine receptor (Homo sapiens) (UniProt P21728); assay: HTS Assay for Allosteric Agonists of the Human D1 Dopamine Receptor: Primary Screen for Antagonists (AID 488983);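 further: calcium flux response to an EC80 dopamine challenge measured with no-wash dye; nearly all actives have a fitted effect of over 65% in size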; further: potency means the concentration at half of the fitted maximal effect
Summary of the method: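 Tetracycline-induced HEK293 T-REx D1 line, force-coupled to calcium flux, read with no-wash calcium dye. Compound added after 10 s baseline, read 180 s for agonism, then EC80 dopamine added and read a further 180 s.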

[8] = target: ATPase family AAA domain-containing protein 5 (Homo sapiens) (UniProt Q96QE3); assay: Validation screen for small molecules that inhibit ELG1-dependent DNA repair in human embryonic kidney (HEK293T) cells expressing luciferase-tagged ELG1 (AID 493107); further: nearly all actives have a fitted effect of over 70% in size; further: potency means the concentration at half of the fitted maximal effect
Summary of the method: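 HEK293T cells expressing luciferase-tagged ELG1, 2,000 per well, treated with 5-fluorouridine plus compound for 16 h at 37 C. ONE-Glo luminescence after 30 min at room temperature reports ELG1 reporter level.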

[9] = qHTS for Inhibitors of Cell Surface uPA Generation: Validation Assay (AID 493164)
Summary of the method: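 RAW 264.7 cells (4000/well) were plated overnight, then exposed for 18 h at 37 C, 5% CO2 to compounds in a 7-point 1:5 titration (2.45 nM–38.3 uM final). Intracellular ATP was read by ATP-Lite luminescence.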

[10] = target: Transient receptor potential cation channel subfamily V member 1 (Homo sapiens) (UniProt Q8NER1); assay: HTS Assay for Compounds that Act as Enhancers of the Vanilloid Receptor 1 (AID 488979)
Summary of the method: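 TRPV1-expressing cells loaded with Fluo-8 calcium dye; compounds added and calcium influx read kinetically for 3 min (agonist phase), then capsaicin at EC20 added and read 2 min more for enhancement. Fluorescence ex 480/em 520 nm.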

[11] = target: Thyrotropin receptor (Homo sapiens) (UniProt P16473); assay: qHTS Assay for Antagonists of the Thyroid Stimulating Hormone Receptor (AID 488980); further: series mostly up to about 58 µM
Summary of the method: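 Inhibition of cAMP raised by EC80 TSH (4 nM final) was read by HTRF, with lysate cAMP competing against cAMP-d2 for cryptate antibody after 30 min at room temperature. The cells were transfected HEK293 held in phosphodiesterase inhibitor RO 20-1724 at 70 uM.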

[12] = target: D(1A) dopamine receptor (Homo sapiens) (UniProt P21728); assay: HTS Assay for Allosteric Agonists of the Human D1 Dopamine Receptor: Primary Screen for Agonists (AID 488981)
Summary of the method: as §1

[13] = Validation screen for small molecules that induce genotoxicity in human embryonic kidney (HEK293T) cells expressing luciferase-tagged ELG1 (AID 493106); further: potency means the concentration at half of the fitted maximal effect
Summary of the method: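 HEK293T cells expressing luciferase-tagged ELG1, 2,000 cells/well, exposed to compound 16 hr at 37 °C, 5% CO2. Luciferase read after ONE-Glo, 30 min at room temperature; increased signal indicates genetic stress.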

[14] = Nrf2 qHTS screen for inhibitors: Validation (AID 493153; active means well fitted inhibition curve with a large enough effect in the main read-out, with a control signal flat, not every such curve was filed as active); details: Potency: luciferase luminescence; viability change: measured here: cytotoxicity max response
Summary of the method: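 A549 cells carrying ARE-firefly luciferase reporter, 5000 cells/well in 5% FBS OPTI-MEM, treated with compound over a concentration series for 18-24 h at 37 C. Luciferase luminescence gave Nrf2 activity; CellTiter-Fluor fluorescence gave viability.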

[15] = target: Galactokinase (Homo sapiens) (UniProt P51570); assay: qHTS Validation Assay for Inhibitors of Human Galactokinase (GALK) (AID 493189)
Summary of the method: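 Inhibition was measured as remaining ATP, detected by luciferase luminescence after a 1 h room-temperature reaction. Final conditions: 5 nM GALK, 100 uM galactose, 35 uM ATP, pH 8.0 HEPES buffer.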

[16] = target: Flap endonuclease 1 (Homo sapiens) (UniProt P39748); assay: qHTS Validation Assay for the Inhibitors of Human Flap endonuclease 1 (FEN1) (AID 488816)
Summary of the method: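 FEN1, dispensed as a 10 nM reagent, was preincubated with pin-transferred compounds for 15 min at room temperature before substrate was added (50 nM final). Plates were read at 0 and 15 min, and a four-parameter Hill equation was fitted to the concentration-response data.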

[17] = target: ATP-dependent 6-phosphofructokinase (Trypanosoma brucei brucei) (UniProt O15648); assay: qHTS Assay to Find Inhibitors of T. brucei phosphofructokinase: hit validation (AID 492961);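 further: luminescence reports ADP formed as PFK phosphorylates fructose-6-phosphate with ATP; series mostly up to about 51 µM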
Summary of the method: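 PFK 1.25 nM, F6P 0.5 mM, ATP 0.1 mM, MgCl2 5 mM, 0.1 M TEA pH 8.0, Tween20 0.01%, BSA 0.1%; 45 min RT. ADP-Glo two-step detection, luminescence. qHTS titration; curve fitting with curve-class categorization.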

[18] = target: Thyrotropin-releasing hormone receptor (Homo sapiens) (UniProt P34981); assay: qHTS for Small Molecule Agonists and Allosteric Enhancers of Human TRH Receptor: Validation Screen for Agonists (AID 493127;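 active means calcium activation more than 3 SD above the typical response in the agonist read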); details: TRH receptor agonist cell assay; at 2 µM; stronger effect = higher value
Summary of the method: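 TRHR cells loaded with fluo-8 calcium dye; FDSS kinetic fluorescence (Ex 480/Em 530) read at 1 s/cycle after 23 nL compound addition. Agonist-mode calcium response recorded before the 10 nM TRH (EC20) addition.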

Chain of Thyrotropin receptor (Homo sapiens) (P16473 whole entry, looked up): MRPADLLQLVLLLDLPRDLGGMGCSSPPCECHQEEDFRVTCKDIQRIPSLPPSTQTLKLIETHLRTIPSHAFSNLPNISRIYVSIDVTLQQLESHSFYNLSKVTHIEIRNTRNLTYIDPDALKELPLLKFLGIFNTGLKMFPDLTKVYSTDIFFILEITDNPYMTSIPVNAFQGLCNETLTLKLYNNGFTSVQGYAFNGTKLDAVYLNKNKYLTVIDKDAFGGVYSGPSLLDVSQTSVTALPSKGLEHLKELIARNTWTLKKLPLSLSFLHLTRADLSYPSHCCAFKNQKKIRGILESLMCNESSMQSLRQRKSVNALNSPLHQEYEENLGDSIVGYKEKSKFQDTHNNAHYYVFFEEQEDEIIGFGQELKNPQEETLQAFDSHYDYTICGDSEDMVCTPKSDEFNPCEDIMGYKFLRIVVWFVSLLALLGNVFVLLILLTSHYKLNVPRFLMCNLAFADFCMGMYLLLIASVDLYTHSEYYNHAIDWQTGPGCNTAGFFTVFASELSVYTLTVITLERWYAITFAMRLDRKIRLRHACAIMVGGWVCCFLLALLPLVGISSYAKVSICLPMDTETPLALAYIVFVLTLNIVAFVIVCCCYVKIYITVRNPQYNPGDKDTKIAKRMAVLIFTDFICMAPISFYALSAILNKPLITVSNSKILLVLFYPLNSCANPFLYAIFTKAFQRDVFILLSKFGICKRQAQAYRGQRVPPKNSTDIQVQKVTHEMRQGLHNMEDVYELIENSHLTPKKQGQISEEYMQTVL
Chain of Galactokinase (Homo sapiens) (P51570 whole entry, looked up): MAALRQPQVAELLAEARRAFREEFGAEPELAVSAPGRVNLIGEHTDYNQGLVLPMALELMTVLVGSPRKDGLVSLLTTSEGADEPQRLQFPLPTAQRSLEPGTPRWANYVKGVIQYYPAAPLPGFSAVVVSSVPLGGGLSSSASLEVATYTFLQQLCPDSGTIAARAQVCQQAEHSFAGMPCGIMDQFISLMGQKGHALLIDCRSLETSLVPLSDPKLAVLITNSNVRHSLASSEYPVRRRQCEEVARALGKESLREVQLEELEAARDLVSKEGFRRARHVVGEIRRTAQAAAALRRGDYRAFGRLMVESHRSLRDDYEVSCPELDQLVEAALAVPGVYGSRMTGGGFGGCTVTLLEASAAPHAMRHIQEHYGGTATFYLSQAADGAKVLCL
Chain of D(1A) dopamine receptor (Homo sapiens) (P21728 whole entry, looked up): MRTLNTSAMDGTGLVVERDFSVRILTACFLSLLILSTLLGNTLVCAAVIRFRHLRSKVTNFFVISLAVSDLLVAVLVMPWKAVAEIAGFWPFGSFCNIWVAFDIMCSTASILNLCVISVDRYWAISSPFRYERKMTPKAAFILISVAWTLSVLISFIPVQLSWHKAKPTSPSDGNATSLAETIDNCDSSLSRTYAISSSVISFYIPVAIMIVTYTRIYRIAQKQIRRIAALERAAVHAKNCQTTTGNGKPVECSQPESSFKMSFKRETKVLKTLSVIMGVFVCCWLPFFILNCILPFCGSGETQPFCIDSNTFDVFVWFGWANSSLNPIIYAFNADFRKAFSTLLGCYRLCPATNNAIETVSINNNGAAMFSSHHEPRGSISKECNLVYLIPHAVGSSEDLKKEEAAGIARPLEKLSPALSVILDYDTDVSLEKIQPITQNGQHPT
Chain of Chromobox protein homolog 1 (Homo sapiens) (P83916 whole entry, looked up): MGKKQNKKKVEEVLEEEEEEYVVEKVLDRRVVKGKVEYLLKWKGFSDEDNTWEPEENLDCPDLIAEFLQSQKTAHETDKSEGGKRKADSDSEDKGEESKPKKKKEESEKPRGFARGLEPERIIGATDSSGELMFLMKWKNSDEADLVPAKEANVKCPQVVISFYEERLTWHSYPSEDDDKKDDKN
Chain of Methanococcus maripaludis chaperonin (MmCpn) (Q6LX38 1-543): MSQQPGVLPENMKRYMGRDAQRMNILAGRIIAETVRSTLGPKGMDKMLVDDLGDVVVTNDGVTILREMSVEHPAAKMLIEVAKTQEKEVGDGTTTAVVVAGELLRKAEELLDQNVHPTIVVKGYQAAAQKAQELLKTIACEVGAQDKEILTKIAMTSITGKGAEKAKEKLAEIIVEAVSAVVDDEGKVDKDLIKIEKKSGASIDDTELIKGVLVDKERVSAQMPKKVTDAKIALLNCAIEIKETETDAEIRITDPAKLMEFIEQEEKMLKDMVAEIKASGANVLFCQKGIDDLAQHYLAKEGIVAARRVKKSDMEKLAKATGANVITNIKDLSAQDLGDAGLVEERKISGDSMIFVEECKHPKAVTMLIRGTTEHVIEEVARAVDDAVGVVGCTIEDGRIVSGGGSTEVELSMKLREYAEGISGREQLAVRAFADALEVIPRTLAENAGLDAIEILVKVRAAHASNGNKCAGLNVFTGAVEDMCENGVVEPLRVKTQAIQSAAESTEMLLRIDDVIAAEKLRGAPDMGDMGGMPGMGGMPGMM
Chain of Flap endonuclease 1 (Homo sapiens) (P39748 whole entry, looked up): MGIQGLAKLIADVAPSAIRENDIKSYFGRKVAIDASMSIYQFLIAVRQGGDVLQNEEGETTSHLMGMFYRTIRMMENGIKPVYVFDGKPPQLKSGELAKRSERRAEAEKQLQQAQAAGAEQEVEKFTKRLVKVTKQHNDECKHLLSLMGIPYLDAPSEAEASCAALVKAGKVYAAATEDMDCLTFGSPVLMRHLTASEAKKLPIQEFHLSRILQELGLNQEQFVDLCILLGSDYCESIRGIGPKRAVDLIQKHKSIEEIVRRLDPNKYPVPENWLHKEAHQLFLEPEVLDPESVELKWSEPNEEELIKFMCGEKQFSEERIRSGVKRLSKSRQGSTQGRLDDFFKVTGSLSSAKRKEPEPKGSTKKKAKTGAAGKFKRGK
Chain of Thioredoxin reductase 1, cytoplasmic (Rattus norvegicus) (O89049 whole entry, looked up): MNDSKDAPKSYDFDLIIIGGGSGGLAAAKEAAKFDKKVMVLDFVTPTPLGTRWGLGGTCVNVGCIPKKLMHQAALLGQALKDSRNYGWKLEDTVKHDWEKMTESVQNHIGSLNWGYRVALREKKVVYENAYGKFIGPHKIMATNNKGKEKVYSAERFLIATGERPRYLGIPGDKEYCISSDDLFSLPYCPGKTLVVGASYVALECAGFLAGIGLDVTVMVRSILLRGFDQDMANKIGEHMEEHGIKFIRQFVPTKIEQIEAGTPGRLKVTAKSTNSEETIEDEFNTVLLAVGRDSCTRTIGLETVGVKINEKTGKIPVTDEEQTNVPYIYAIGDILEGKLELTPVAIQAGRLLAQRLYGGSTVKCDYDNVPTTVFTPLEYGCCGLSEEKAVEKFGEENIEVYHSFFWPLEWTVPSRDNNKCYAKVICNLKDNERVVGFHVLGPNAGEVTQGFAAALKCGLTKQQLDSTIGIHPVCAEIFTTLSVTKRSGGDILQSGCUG
Chain of M-phase phosphoprotein 8 (Homo sapiens) (Q99549 whole entry, looked up): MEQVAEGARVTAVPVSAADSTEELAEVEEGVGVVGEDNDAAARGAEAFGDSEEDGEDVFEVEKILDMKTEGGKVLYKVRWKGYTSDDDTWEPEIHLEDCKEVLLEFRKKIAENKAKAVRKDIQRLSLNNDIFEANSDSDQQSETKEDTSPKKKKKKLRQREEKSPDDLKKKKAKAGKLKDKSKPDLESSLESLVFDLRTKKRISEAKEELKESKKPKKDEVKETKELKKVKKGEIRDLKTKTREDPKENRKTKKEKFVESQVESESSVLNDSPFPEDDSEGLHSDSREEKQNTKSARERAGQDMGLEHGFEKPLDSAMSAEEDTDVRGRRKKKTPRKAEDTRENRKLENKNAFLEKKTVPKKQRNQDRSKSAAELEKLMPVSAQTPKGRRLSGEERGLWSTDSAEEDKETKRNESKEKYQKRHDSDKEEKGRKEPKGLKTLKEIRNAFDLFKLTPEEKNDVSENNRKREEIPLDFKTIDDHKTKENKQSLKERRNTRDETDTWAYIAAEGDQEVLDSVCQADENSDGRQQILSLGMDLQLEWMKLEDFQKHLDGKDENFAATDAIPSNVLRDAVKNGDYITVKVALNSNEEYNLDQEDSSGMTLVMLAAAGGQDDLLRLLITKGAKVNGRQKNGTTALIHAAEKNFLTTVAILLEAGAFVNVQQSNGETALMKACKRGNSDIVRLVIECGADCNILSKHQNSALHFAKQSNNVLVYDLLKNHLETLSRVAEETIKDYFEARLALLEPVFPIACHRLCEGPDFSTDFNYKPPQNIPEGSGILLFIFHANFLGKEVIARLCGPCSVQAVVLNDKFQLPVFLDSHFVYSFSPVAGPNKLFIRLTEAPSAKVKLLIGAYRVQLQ
Chain of Transient receptor potential cation channel subfamily V member 1 (Homo sapiens) (Q8NER1 whole entry, looked up): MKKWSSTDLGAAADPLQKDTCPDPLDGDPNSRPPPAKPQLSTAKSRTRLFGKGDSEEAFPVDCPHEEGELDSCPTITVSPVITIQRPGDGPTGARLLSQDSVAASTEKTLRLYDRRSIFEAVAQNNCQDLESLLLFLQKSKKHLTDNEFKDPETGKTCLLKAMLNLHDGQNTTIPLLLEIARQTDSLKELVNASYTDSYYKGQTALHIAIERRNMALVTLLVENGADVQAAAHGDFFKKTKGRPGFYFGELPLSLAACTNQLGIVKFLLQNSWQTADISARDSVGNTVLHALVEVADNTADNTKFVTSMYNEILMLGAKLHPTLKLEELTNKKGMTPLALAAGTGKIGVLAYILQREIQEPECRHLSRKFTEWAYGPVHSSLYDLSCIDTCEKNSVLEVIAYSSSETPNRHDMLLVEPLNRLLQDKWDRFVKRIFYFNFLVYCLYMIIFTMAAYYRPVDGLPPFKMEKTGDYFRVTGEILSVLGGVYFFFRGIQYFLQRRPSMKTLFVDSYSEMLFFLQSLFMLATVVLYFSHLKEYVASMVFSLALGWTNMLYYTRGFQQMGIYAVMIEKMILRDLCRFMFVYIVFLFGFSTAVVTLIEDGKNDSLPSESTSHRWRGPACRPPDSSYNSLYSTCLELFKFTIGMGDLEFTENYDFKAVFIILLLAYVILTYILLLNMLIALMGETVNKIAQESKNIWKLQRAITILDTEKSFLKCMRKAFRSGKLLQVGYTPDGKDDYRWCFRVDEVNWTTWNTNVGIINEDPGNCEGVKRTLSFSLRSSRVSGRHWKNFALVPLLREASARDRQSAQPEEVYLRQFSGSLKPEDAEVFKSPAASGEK

Row | Structure (SMILES) | Potency [1] | Potency [2] | Potency [3] | Potency [4] | outcome [5] | Potency [6] | Potency [7] | Potency [8] | outcome [9] | outcome [10] | outcome [11] | Potency [12] | Potency [13] | Potency [14] | viability change [14] [%] | Potency [15] | Potency [16] | outcome [17] | activation [18]
1 | Cc1ccc(S(=O)(=O)/C=C/C#N)cc1 | inactive | 0.238 µM (active) | inactive | 39.8 µM (active) | inactive | inactive | 12.6 µM (active) | 20.6 µM (active) | inactive | – | – | – | – | – | – | – | – | – | –
2 | N#C/C(=C\c1ccc(O)c(O)c1)C(=O)NCCCc1ccccc1 | inactive | inactive | 7.08 µM (active) and 8.44 µM (active) | 5.62 µM (active) | – | – | – | – | inactive | inactive | inactive | inactive | inactive | inactive | -10.3 | inactive | – | – | –
3 | Cn1ncc(S(=O)(=O)Cc2ccccc2)c(Br)c1=O | inactive | 0.947 µM (active) | inactive | – | inactive | inactive | inactive | inactive | – | – | – | inactive | inactive | – | – | – | inactive | – | –
4 | CN1CCc2cc(NC(=O)Nc3cccnc3)ccc21 | inactive | inactive | inactive | – | inactive | inactive | inactive | – | inactive | inactive | inactive | inactive | – | inactive | -3.61 | inactive | inactive | – | –
5 | N=c1ccn2c(n1)O[C@H]1[C@H](O)[C@@H](CO)O[C@H]12 | inactive | inactive | inactive | inactive | inactive | inactive | inactive | – | inactive | – | – | inactive | inactive | – | – | – | – | inactive | –
6 | CN(C)CCCO[C@@H]1[C@H]2OC(C)(C)O[C@H]2O[C@@H]1[C@H](O)CO | inactive | inactive | inactive | – | inactive | inactive | inactive | – | inactive | – | – | inactive | inactive | inactive | 3.16 | – | inactive | – | –
7 | O=C(O)CC1CC(c2ccccc2)=NO1 (centres undefined) | inactive | inactive | inactive | inactive | inactive | inactive | inactive | – | inactive | – | – | inactive | inactive | inactive | 12.6 | – | – | – | –
8 | OC[C@H]1O[C@@H](n2cnc3c(Nc4ccccc4)ncnc32)[C@H](O)[C@@H]1O | inactive | inactive | inactive | 0.006 µM (active) | inactive | inactive | inactive | inactive | inactive | – | – | inactive | 9.2 µM (active) | – | – | – | – | – | –
9 | O=[N+]([O-])c1ccc2c(c1)S(=O)(=O)C=C2 | inactive | 2.12 µM (active) | inactive | – | inactive | – | inactive | – | inactive | – | – | – | inactive | – | – | – | inactive | – | –
10 | CC(C)NCC(O)COc1cccc2ccccc12 (centres undefined) | inactive | inactive | inactive | inactive | inactive | – | inactive | – | – | – | – | – | inactive | inactive | 6.42 | – | – | – | –
11 | O=C(c1ccc(Cl)cc1)N1CCN(c2ccc([N+](=O)[O-])c3ncccc23)CC1 | inactive | inactive | – | inactive | inactive | inactive | inactive | 20.6 µM (active) | inactive | – | – | inactive | inactive | – | – | – | inactive | – | –
12 | Fc1cccc(/C=N/N=C/c2cccc(F)c2)c1 | inactive | inactive | inactive | inactive | inactive | – | – | – | inactive | inactive | inactive | inactive | 23.1 µM (active) | inactive | 1.98 | inactive | – | – | -7.56% (inactive)
13 | NS(=O)(=O)C#Cc1ccccc1 | inactive | 4.74 µM (active) | inactive | inactive | inactive | inactive | inactive | – | inactive | – | – | inactive | – | – | – | – | – | – | –
14 | Clc1ccc(N2CCN(Cc3cc4ccccn4n3)CC2)cc1 | inactive | inactive | inactive | – | inactive | – | inactive | inactive | inactive | – | – | inactive | inactive | inactive | 2.97 | – | inactive | – | –
15 | CC1OC1P(=O)(O)O (centres undefined) | inactive | inactive | – | – | inactive | inactive | inactive | – | inactive | – | – | inactive | inactive | inactive | 11.8 | – | inactive | inactive | –
16 | CO/S(=N\S(=O)(=O)c1ccc(Cl)cc1)c1ccc([N+](=O)[O-])cc1 (centres undefined) | inactive | inactive | inactive | – | inactive | inactive | inactive | inactive | inactive | – | – | inactive | inactive | inactive | -1.86 | – | inactive | – | –
17 | CNC(=O)[C@H]1O[C@@H](n2cnc3c(NCc4cccc(I)c4)ncnc32)[C@H](O)[C@@H]1O | inactive | inactive | inactive | – | inactive | inactive | inactive | – | inactive | – | – | inactive | – | – | – | – | inactive | – | –
18 | O=P(O)(O)C(Cl)(Cl)P(=O)(O)O | inactive | inactive | – | – | inactive | inactive | inactive | inactive | inactive | – | – | – | inactive | inactive | 4.97 | – | inactive | – | –
